Several values for one entry are separate records, joined by “and”; a condition that tells them apart may be missing. Equal values may be shown once. About 83,000 compounds went through this panel and 20% of them were active in at least one assay; those are over-represented in the sample as a whole.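 Assay: single dose, 48 h. Readout: percent growth (0 = no net growth; negative = cell death). Active: <10.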 Activity calls are given as the source filed them.
Tests used:
Test in all cases: NCI-60 one-dose screen, 48 h (100 = growth as untreated, 0 = no growth, -100 = all killed)
Conditions in all cases: 10 µM unless noted
RPMI-8226 leukemia = system: RPMI-8226 leukemia
OVCAR-8 ovarian = system: OVCAR-8 ovarian
OVCAR-5 ovarian = system: OVCAR-5 ovarian
OVCAR-4 ovarian = system: OVCAR-4 ovarian
SK-OV-3 ovarian = system: SK-OV-3 ovarian
OVCAR-3 ovarian = system: OVCAR-3 ovarian
HS 578T breast = system: HS 578T breast
NCI/ADR-RES ovarian = system: NCI/ADR-RES ovarian
T-47D breast = system: T-47D breast
BT-549 breast = system: BT-549 breast
MDA-MB-435 melanoma = system: MDA-MB-435 melanoma
SW-620 colon = system: SW-620 colon
MCF7 breast = system: MCF7 breast
HCT-116 colon = system: HCT-116 colon
HCC-2998 colon = system: HCC-2998 colon
KM12 colon = system: KM12 colon
IGROV1 ovarian = system: IGROV1 ovarian

Structure (SMILES) | growth (RPMI-8226 leukemia) | growth (OVCAR-8 ovarian) | growth (OVCAR-5 ovarian) | growth (OVCAR-4 ovarian) | growth (SK-OV-3 ovarian) | growth (OVCAR-3 ovarian) | growth (HS 578T breast) | growth (NCI/ADR-RES ovarian) | growth (T-47D breast) | growth (BT-549 breast) | growth (MDA-MB-435 melanoma) | growth (SW-620 colon) | growth (MCF7 breast) | growth (HCT-116 colon) | growth (HCC-2998 colon) | growth (KM12 colon) | growth (IGROV1 ovarian)
Cc1nn(-c2ccc(Cl)cc2)c2ncnc(N/N=C/c3ccccc3O)c12 | 37.1% (inactive) and 11.7% (inactive) | 14.1% (inactive) and 14% (inactive) | 47.5% (inactive) and 52.7% (inactive) | 19.5% (inactive) and 21.9% (inactive) | 4.44% (active) and 10.8% (inactive) | 34.9% (inactive) and 26.7% (inactive) | 81% (inactive) and 56.4% (inactive) | 19.1% (inactive) and 10.5% (inactive) | 13.3% (inactive) and 23.8% (inactive) | 36% (inactive) and 36.4% (inactive) | 27.3% (inactive) and 23.7% (inactive) | 35.1% (inactive) and 31.5% (inactive) | 8.28% (active) and 12.1% (inactive) | 26.7% (inactive) and 21.6% (inactive) | 31% (inactive) and 39.7% (inactive) | 28.4% (inactive) and 22.2% (inactive) | 
Cc1c(Cl)cccc1NCN1C(=O)c2ccccc2C1=O | 105% (inactive) | 99.8% (inactive) | 107% (inactive) | 108% (inactive) | 106% (inactive) | 114% (inactive) | 118% (inactive) | 110% (inactive) |  | 106% (inactive) | 104% (inactive) | 110% (inactive) | 97.6% (inactive) | 116% (inactive) | 111% (inactive) | 103% (inactive) | 116% (inactive)
CC(=O)NC(Cc1ccccc1)C(=O)Oc1ccc2ccccc2c1 (configuration not stated) | 90.2% (inactive) | 103% (inactive) and 105% (inactive) | 108% (inactive) and 93% (inactive) | 101% (inactive) and 97.6% (inactive) | 91.5% (inactive) | 122% (inactive) and 100% (inactive) | 98.8% (inactive) and 107% (inactive) |  | 99.3% (inactive) and 108% (inactive) | 110% (inactive) | 119% (inactive) and 107% (inactive) | 107% (inactive) and 96.7% (inactive) | 113% (inactive) and 97.8% (inactive) | 113% (inactive) and 114% (inactive) | 105% (inactive) and 97% (inactive) |  | 135% (inactive) and 111% (inactive)
CN1C(=O)C(N=Nc2ccc([N+](=O)[O-])cc2)SC1=S (configuration not stated) | 32.7% (inactive) and 10.8% (inactive) | 70.7% (inactive) and 72.4% (inactive) | 56.2% (inactive) and 51.5% (inactive) | 65.8% (inactive) and 76.7% (inactive) | 66.6% (inactive) and 69.2% (inactive) | 59.3% (inactive) and 62.7% (inactive) | 72.6% (inactive) and 71% (inactive) | 45.7% (inactive) and 15.5% (inactive) | 50.9% (inactive) and 57.2% (inactive) | 71% (inactive) and 67.8% (inactive) | 75.8% (inactive) and 85.4% (inactive) | 49% (inactive) and 60.3% (inactive) | 82.4% (inactive) and 68.8% (inactive) | 61.7% (inactive) and 70.5% (inactive) | -0.382% (active) |  | 
NC(=S)NS(=O)(=O)c1ccc(N)cc1 | 110% (inactive) |  | 106% (inactive) | 113% (inactive) | 108% (inactive) | 123% (inactive) | 101% (inactive) | 104% (inactive) | 108% (inactive) | 128% (inactive) | 104% (inactive) | 110% (inactive) | 101% (inactive) | 101% (inactive) | 106% (inactive) | 110% (inactive) | 107% (inactive)
CC(C)Cc1ccc(C(C)C(=O)NCc2ccc(Cn3c(=O)sn(CCCI)c3=O)cc2)cc1 (configuration not stated) | 96.5% (inactive) and -19.8% (active) | 96.3% (inactive) and -30.2% (active) | 103% (inactive) and -58.1% (active) | 84.9% (inactive) and -53.2% (active) | 70.9% (inactive) | 92.7% (inactive) and -86% (active) | 92.1% (inactive) and -1.05% (active) | 106% (inactive) and -18.5% (active) |  | 89.9% (inactive) and -81.9% (active) | 93% (inactive) and -72.6% (active) | 66.5% (inactive) and -63.2% (active) | 31.7% (inactive) and -61.4% (active) | 82% (inactive) and -72.9% (active) | 91.5% (inactive) and -69.2% (active) | 99.2% (inactive) and -36.7% (active) | 88.2% (inactive) and -82.1% (active)
COc1ccc(-c2ncnc3c2ncn3C/C=C/CCl)cc1 | 52.1% (inactive) and 67.4% (inactive) | 67.2% (inactive) and 69.5% (inactive) |  | 53.3% (inactive) and 56.7% (inactive) | 111% (inactive) and 109% (inactive) | 77.6% (inactive) and 99% (inactive) | 131% (inactive) and 111% (inactive) | 76.9% (inactive) and 86.3% (inactive) | 67.9% (inactive) and 92.5% (inactive) | 53.8% (inactive) and 87.2% (inactive) | 57.8% (inactive) and 81.6% (inactive) | 61.1% (inactive) and 74.7% (inactive) | 40.2% (inactive) and 55.6% (inactive) | 46.6% (inactive) and 76.8% (inactive) | 91.2% (inactive) and 95.4% (inactive) |  | 93.8% (inactive) and 82.9% (inactive)
O=C1c2ccccc2C(=O)c2c(NCCNCCO)ccc(NCCNCCO)c21 | 55.6% (inactive) and 54% (inactive) and 33.8% (inactive) | 0.849% (active) and 17.5% (inactive) |  | -16.3% (active) and 1.58% (active) and 1.59% (active) | -4.52% (active) and 27.8% (inactive) and 34.9% (inactive) | 64.1% (inactive) and 44.1% (inactive) | -20.7% (active) and -14.7% (active) and 30.7% (inactive) | -24.9% (active) and 93.1% (inactive) and 102% (inactive) | -3.06% (active) and 10.5% (inactive) and 31.6% (inactive) | 6.06% (active) and 86.7% (inactive) and 62.6% (inactive) | 22.6% (inactive) and 43.5% (inactive) and 20.8% (inactive) | 12.2% (inactive) and 27.3% (inactive) and 22.2% (inactive) | -1.56% (active) and 6.38% (active) and 2.38% (active) | -21.4% (active) and 22.7% (inactive) and 17.7% (inactive) | 36.6% (inactive) and 41.1% (inactive) | 8.81% (active) and 41.7% (inactive) and 40.2% (inactive) | 29.1% (inactive) and 16.9% (inactive)
CC(/C=N/N1C(=O)c2ccccc2C1=O)c1ccccc1 (configuration not stated) | 97.9% (inactive) | 101% (inactive) | 103% (inactive) | 112% (inactive) |  | 113% (inactive) | 119% (inactive) | 113% (inactive) | 98.7% (inactive) | 113% (inactive) | 91.6% (inactive) | 106% (inactive) | 97.5% (inactive) | 108% (inactive) | 106% (inactive) | 113% (inactive) | 98.6% (inactive)
O=Nc1ccc(O)cc1 | 97.6% (inactive) and 103% (inactive) | 106% (inactive) and 92.4% (inactive) | 105% (inactive) and 98.9% (inactive) | 108% (inactive) and 106% (inactive) | 108% (inactive) and 107% (inactive) | 89.2% (inactive) and 97.7% (inactive) | 104% (inactive) and 96.6% (inactive) | 89.3% (inactive) and 84.6% (inactive) | 87.5% (inactive) and 85.2% (inactive) | 83% (inactive) | 104% (inactive) and 108% (inactive) | 86.1% (inactive) and 94.1% (inactive) | 84.6% (inactive) and 93.4% (inactive) | 103% (inactive) and 78.3% (inactive) | 101% (inactive) and 104% (inactive) | 101% (inactive) and 94.7% (inactive) | 
